According to PubChem BioAssay:
Several values for one entry are separate records, joined by “and”; a condition that tells them apart may be missing. Equal entries are not always repeated.

Key:
[1] = system: Botulinum neurotoxin type F light chain protease (Clostridium botulinum); assay: Botulinum neurotoxin type F light chain protease inhibition, multiplex microsphere flow cytometry, validation set (AID 588459); details: multiplex microsphere protease substrate cleavage assay, at 10 µM, active compounds read high
[2] = target: Botulinum neurotoxin type A (Clostridium botulinum) (UniProt P0DPI0); assay: BoNT/A light chain protease inhibitors, biochemical, multiplex microsphere flow cytometry, validation set (AID 588460); details: at 10 µM, active compounds read high
Sequence of Botulinum neurotoxin type A (Clostridium botulinum) (P0DPI0 whole entry, looked up): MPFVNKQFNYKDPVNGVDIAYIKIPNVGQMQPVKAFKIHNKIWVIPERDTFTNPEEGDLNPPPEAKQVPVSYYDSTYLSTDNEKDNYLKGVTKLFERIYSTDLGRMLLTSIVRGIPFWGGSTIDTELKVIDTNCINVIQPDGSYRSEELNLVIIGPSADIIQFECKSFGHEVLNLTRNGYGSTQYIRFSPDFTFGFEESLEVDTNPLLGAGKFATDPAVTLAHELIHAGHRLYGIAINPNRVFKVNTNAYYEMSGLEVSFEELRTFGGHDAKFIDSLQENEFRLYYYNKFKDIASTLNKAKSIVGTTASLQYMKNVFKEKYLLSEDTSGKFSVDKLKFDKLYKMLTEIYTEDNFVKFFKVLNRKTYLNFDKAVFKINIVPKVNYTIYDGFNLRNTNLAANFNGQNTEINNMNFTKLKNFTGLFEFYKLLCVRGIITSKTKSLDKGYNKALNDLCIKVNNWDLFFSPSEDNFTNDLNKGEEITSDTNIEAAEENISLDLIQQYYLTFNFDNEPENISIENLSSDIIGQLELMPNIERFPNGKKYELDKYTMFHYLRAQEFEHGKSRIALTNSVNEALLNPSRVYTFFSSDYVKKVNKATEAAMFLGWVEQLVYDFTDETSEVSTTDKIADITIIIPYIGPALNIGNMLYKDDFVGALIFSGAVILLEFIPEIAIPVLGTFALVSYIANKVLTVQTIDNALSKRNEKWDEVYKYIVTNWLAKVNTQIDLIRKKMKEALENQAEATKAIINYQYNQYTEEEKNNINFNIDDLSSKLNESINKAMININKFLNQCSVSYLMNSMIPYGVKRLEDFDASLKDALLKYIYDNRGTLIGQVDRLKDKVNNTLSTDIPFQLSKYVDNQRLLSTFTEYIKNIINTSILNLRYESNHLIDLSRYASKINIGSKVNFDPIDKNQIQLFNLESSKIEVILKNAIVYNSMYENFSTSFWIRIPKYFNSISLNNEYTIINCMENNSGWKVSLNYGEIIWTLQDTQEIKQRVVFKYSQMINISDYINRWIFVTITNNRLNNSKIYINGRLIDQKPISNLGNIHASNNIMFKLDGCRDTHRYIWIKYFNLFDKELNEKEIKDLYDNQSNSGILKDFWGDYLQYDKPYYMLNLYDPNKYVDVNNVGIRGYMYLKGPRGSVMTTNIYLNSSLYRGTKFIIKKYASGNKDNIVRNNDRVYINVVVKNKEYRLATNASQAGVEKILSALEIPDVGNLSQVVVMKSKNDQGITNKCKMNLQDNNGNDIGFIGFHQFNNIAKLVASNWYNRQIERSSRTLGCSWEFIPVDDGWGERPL

[3] = target: Lethal factor (Bacillus anthracis) (UniProt P15917); assay: Lethal factor protease inhibitors, Bacillus anthracis, multiplex microsphere cleavage assay, validation set (AID 588461); details: flow cytometry, at 10 µM, active compounds read high
Sequence of Lethal factor (Bacillus anthracis) (P15917 whole entry, looked up): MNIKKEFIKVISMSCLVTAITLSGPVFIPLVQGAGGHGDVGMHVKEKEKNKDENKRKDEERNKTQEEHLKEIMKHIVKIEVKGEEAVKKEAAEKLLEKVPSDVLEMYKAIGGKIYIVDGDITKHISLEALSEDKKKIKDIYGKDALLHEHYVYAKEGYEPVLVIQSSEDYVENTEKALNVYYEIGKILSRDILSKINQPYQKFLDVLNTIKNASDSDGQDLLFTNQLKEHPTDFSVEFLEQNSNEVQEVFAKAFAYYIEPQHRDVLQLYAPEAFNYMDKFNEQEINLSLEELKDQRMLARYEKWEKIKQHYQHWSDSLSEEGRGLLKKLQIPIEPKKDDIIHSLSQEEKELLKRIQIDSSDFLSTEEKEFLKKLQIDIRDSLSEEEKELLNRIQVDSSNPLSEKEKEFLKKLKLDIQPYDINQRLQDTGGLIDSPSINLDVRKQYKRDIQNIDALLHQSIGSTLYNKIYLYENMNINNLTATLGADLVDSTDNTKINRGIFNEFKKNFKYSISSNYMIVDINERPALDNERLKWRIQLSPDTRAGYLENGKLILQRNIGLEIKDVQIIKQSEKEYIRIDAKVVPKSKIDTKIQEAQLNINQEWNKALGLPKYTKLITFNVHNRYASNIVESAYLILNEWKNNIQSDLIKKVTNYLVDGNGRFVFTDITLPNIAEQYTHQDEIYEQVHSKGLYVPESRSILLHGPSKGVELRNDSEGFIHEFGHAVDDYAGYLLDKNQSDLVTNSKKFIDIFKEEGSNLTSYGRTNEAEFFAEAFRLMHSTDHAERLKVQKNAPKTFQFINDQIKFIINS

Measured: inhibition

CC(=O)OCC(=O)[C@@]1(O)[C@H](C)C[C@H]2[C@@H]3CCC4=CC(=O)C=C[C@]4(C)[C@@]3(F)[C@@H](O)C[C@@]21C
inactive: [1] 3% | [2] 0.4% | [3] 6.7%

CCn1cc(C(=O)O)c(=O)c2cnc(N3CCNCC3)nc21
inactive: [1] 0.1% | [2] 1% | [3] -7.3%

CC(C)Cc1nc(NCCN2CCOCC2)c(C#N)c2c1COC(C)(C)C2
inactive: [1] -1.6% | [2] -0.8% | [3] -3%

COc1ccc(CC(=O)c2c(O)cc(O)cc2O)cc1OC
inactive: [1] 0% | [2] 1.7% | [3] -2.8%

Cc1ccc(/C=N/Nc2nc(C(C)(C)C)cs2)o1
inactive: [1] -1% | [2] -0.3% | [3] -6.6%

CC(=O)c1cn(C)c(=O)[nH]c1=O
inactive: [1] 2.9% | [2] 1.3% | [3] -0.5%

COc1cccc2c1C(=O)O/C2=C/c1ccc2c(c1)OCO2
inactive: [1] -0.9% | [2] -0.8% | [3] 2.1%

CC1(C)O[C@@H]2C[C@H]3[C@@H]4C[C@H](F)C5=CC(=O)CC[C@]5(C)[C@H]4[C@@H](O)C[C@]3(C)[C@]2(C(=O)CO)O1
inactive: [1] 1.1% | [2] -0.8% | [3] 10.7%

O=c1[nH]c(=O)n([C@H]2C[C@H](O)[C@@H](CO)O2)cc1C(F)(F)F
inactive: [1] -1% | [2] 0% | [3] 3.3%

COc1ccc(CCn2c(C)cc3c(c2=O)C(c2ccncc2)C(C#N)=C(N)O3)cc1OC (configuration not stated)
inactive: [1] -1.2% | [2] -0.6% | [3] -6.7%

CCC(=O)Oc1ccc(C(=O)Nc2ccc([N+](=O)[O-])cc2)cc1
inactive: [1] 2.3% | [2] -0.2% | [3] -3.6%

CN(C)C(=O)Oc1cccc([N+](C)(C)C)c1
inactive: [1] 0.7% and -1.3% | [2] 0.2% and -0.7% | [3] 1.5% and 2.9%

CCCc1cc(=O)[nH]c(=S)[nH]1
inactive: [1] -2.4% | [2] 1.4% | [3] 1.8%

COC(=O)[C@H]1[C@H]2C[C@@H]3c4[nH]c5cc(OC)ccc5c4CCN3C[C@H]2C[C@@H](OC(=O)c2ccc(N)cc2)[C@@H]1OC
inactive: [1] -4.7% | [2] -2.3% | [3] -32.8%

CC12CCC(C(=O)N3CCCCC3)([C@H](Br)C1=O)C2(C)C (some centres not stated)
inactive: [1] -3.4% | [2] -1.3% | [3] 0.1%

Cc1ccc(CN2CCN(Cc3cn[nH]c3C3CCCCC3)CC2CCO)cc1 (configuration not stated)
inactive: [1] -1.3% | [2] -0.4% | [3] -2.1%

CNc1nc(N(C)C)nc(N(C)C)n1
inactive: [1] 1.3% | [2] 0.7% | [3] -1.7%

Cc1ccc2c(c1)C(O)(c1c(C)[nH]c3ccccc13)C(=O)N2 (configuration not stated)
inactive: [1] -4.4% | [2] -1.6% | [3] -10%

COc1ccc(C(=O)N2c3cc4c(cc3C(C)=CC2(C)C)OCO4)cc1
inactive: [1] 3.7% | [2] 0% | [3] 4%

Cc1nc(C)c(C)nc1C
inactive: [1] -1.1% | [2] -0.9% | [3] -9.1%

O=C(c1ccc(Cl)cc1)C1CCCN(Cc2ccc(Oc3ncccn3)cc2)C1 (configuration not stated)
inactive: [1] 2.2% | [2] -1.2% | [3] -3.2%

Cc1ccc2c(c1)c1c3n2CCCNC3CCC1 (configuration not stated)
inactive: [1] 9.2% | [2] 1.9% | [3] 0.5%

CCOC(=O)c1c(O)c2c([nH]c1=O)CCCC2
inactive: [1] 2.3% | [2] -1.4% | [3] -3.9%

COc1ccc2oc(=O)c(-c3nc(C)cs3)cc2c1
inactive: [1] 2.9% | [2] 1.9% | [3] -0.1%

CCCc1c(OCCCCc2nn[nH]n2)ccc(C(C)=O)c1O
inactive: [1] -1.3% | [2] -4% | [3] -10.3%

CCOc1ccc2ccccc2c1C(=O)N[C@@H]1C(=O)N2[C@@H]1SC(C)(C)[C@@H]2C(=O)O
inactive: [1] 5.4% | [2] 1.2% | [3] 0.3%

Cc1cccc2c(C(=O)O)cc(-c3cccnc3)nc12
inactive: [1] -2.3% | [2] -0.5% | [3] -6.1%

CC(C)c1ccccc1OCCNC(=S)NC(=O)c1cccnc1
inactive: [1] 4.3% | [2] 1.6% | [3] 2.6%

CCc1cc(=O)oc2cc(OCc3nn[nH]n3)ccc12
inactive: [1] -0.5% | [2] -1.3% | [3] 1.9%

CCN1CCn2c3c(c4cc(Cl)ccc42)CCCC31 (configuration not stated)
inactive: [1] 0.6% | [2] 1.4% | [3] -8.7%

CCN(CC)CCNC(=O)c1cc(S(C)(=O)=O)ccc1OC
inactive: [1] 2.7% | [2] 1.8% | [3] 4.7%

COc1cccc2cc(-c3ccccc3)c(=O)oc12
inactive: [1] -1.9% | [2] -1.7% | [3] 1.7%

Cc1cccc(NC(=O)c2cc3ccccc3o2)c1
inactive: [1] 1.3% | [2] -0.4% | [3] -2.2%

Cc1cccc2c(=O)n3c(nc12)CCCCC3
inactive: [1] 0.4% | [2] -1.4% | [3] -10.4%

O=C(C1CCCCC1)N1CC(=O)N2CCc3ccccc3C2C1 (configuration not stated)
inactive: [1] -2.5% | [2] -1.1% | [3] 3.9%

c1cc2c(cc1C1CCCCC1)c1c3n2CCN=C3CCC1
inactive: [1] 0.7% | [2] -0.3% | [3] -11.8%

O=C(O)Cc1ccc(O)c(F)c1
inactive: [1] 2.3% | [2] -0.5% | [3] -3.6%

CC(C)=CCC/C(C)=C/CC/C(C)=C/CC/C(C)=C/CC1=C(C)C(=O)c2ccccc2C1=O
inactive: [1] -4.8% | [2] -0.7% | [3] -3%

CC(=O)OCC(=O)[C@@]1(OC(C)=O)[C@@H](C)C[C@H]2[C@@H]3C[C@H](F)C4=CC(=O)C=C[C@]4(C)[C@@]3(F)[C@@H](O)C[C@@]21C
inactive: [1] 1.6% | [2] 0.4% | [3] -0.9%

O=C(CCCN1C(=O)/C(=C\c2cccc(Br)c2)SC1=S)Nc1cccnc1
inactive: [1] -1.7% | [2] -0.3% | [3] 2.4%

CCc1ccc(/C=C2\SC(=S)N(CCC(=O)N3CCN(C)CC3)C2=O)cc1
inactive: [1] 4.9% | [2] 2.1% | [3] 4.9%

COc1ccc(C(=O)C2CCCCC2=O)cc1 (configuration not stated)
inactive: [1] 1.5% | [2] 0.2% | [3] -1.2%

Oc1ccc(Cl)cc1Cc1cc(Cl)ccc1O
inactive: [1] 10% | [2] 4.5% | [3] 7.7%

NCCc1ccc(O)c(O)c1
inactive: [1] -6.2% | [2] -3.5% | [3] -8.7%

CC(=O)[C@@]1(O)CC[C@H]2[C@@H]3C[C@H](C)C4=CC(=O)C=C[C@]4(C)[C@@]3(F)[C@@H](O)C[C@@]21C
inactive: [1] -1.5% | [2] -1.1% | [3] 5.2%

CC(=O)O[C@H]1CC[C@H]2[C@@H]3CCc4cc(O)ccc4[C@H]3CC[C@]12C
inactive: [1] -3.4% | [2] -0.9% | [3] -2.4%

CN(C)CCOC(C)(c1ccccc1)c1ccccn1 (configuration not stated)
inactive: [1] 1.4% | [2] 0.5% | [3] -3.8%

COc1ccc(C2=C(CN(C)C)C(c3ccccc3)c3ccccc3O2)cc1 (configuration not stated)
inactive: [1] -3% | [2] -3.7% | [3] -2.3%

CC(=O)/C=C/c1ccc(C)o1
inactive: [1] 3.8% | [2] 0.9% | [3] 3%

Cc1c2c(nc3c(C)cccc13)OC(C)C2 (configuration not stated)
inactive: [1] 2.9% | [2] -2.4% | [3] -4.3%

O=C(O)C1CSC(c2ccc3c(c2)OCO3)N1 (configuration not stated)
inactive: [1] 3.1% | [2] 1.1% | [3] -0.7%

CC(=O)Oc1ccc(C(c2ccc(OC(C)=O)cc2)c2ccccn2)cc1
inactive: [1] 1.2% | [2] -0.3% | [3] -2.2%

COc1ccc(-c2cc3cc(OC)c(OC)cc3c(C)n2)cc1
inactive: [1] -3.3% | [2] 1.2% | [3] 4.5%

COc1cccc(CN2C(=O)N(C(C)C)C(N(O)C(=O)NC(C)C)C2(C)C)c1OC (configuration not stated)
inactive: [1] -1.7% | [2] -0.8% | [3] -2.1%

CCN(CC)C(=S)SSC(=S)N(CC)CC
inactive: [1] -3.2% | [2] -3.2% | [3] -10.6%

C[C@]12CCC(=O)C=C1CC[C@@H]1[C@@H]2[C@@H](O)C[C@@]2(C)[C@H]1CC[C@]2(O)C(=O)COC(=O)CCC(=O)O
inactive: [1] 1.7% | [2] -2.4% | [3] -8%

CC1CCCC(C)N1NC(=O)c1ccc(Cl)c(S(N)(=O)=O)c1 (configuration not stated)
inactive: [1] -0.2% | [2] 0.8% | [3] 5.8%

Cn1c2ccccc2c2cc(/C=C(\NC(=O)c3ccccc3)C(=O)O)ccc21
inactive: [1] -0.2% | [2] 0.3% | [3] 4.6%

Cn1cc(CN2CCCC(CO)(Cc3cccc(Cl)c3)C2)cn1 (configuration not stated)
inactive: [1] 4.8% | [2] 1.3% | [3] -5.4%

CS(=O)(=O)c1cccc(C(=O)Oc2ccccc2)c1
inactive: [1] -2% | [2] 0.1% | [3] 4.6%

Clc1ccc2c(c1)C(N1CCNCC1)=Nc1ccccc1O2
inactive: [1] 3.1% | [2] 2.2% | [3] -6.2%

C#CCN1C(=O)C(O)(c2c(C)[nH]c3ccccc23)c2ccccc21 (configuration not stated)
inactive: [1] 0.4% | [2] 0.5% | [3] -3.2%

COc1ccccc1C(CCN(Cc1ccccc1)C(C)=O)c1ccco1 (configuration not stated)
inactive: [1] -6.5% | [2] -1.3% | [3] -0.5%

O=C(CCCCCCCC(=O)c1ccccc1)c1ccccc1
inactive: [1] -2% | [2] -2.3% | [3] -9.8%
